Measured values as given in PubChem BioAssay.
The source made the active and inactive calls.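 The calls were made as follows, unless noted: active = inhibition above the screen-wide mean plus 3 SD, about 51%; inactive = the rest.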

What was measured:
[1] = reduced mouse 2C T cell binding to pMHC/ICAM-1 vesicles – MLPCN validation set, flow cytometry, LFA-1/ICAM-1 modulator project, pilot screen (AID 2523;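 active = response below a set limit, under 55% cells CD8-positive and vesicle-bound, and CD8 cells' 90th-percentile brightness under 279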;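 as to vesicle binding response: mean PE anti-B7-1 fluorescence of CD8+ cells relative to row control; 100% = QL9-loaded vesicles with DMSO vehicle in the same plate row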); conditions: 2C mouse CD8+ T cells, at 7 µM, stronger effect = lower value; double positive events: measured here: CD8+/vesicle+ event percentage
[2] = target: Integrin beta-1 (Homo sapiens) + Integrin alpha-4 (Homo sapiens) (UniProt P13612+P05556); experiment: alpha4beta1 integrin LIBS antibody binding reduction – U937 cells, HUTS-21 mAb, flow cytometry, validation set, VLA-4 allosteric modulator project, pilot screen (AID 2674;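 active = inhibition above 50%, about 3 SD of the validation set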;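 also: antibody binding induced by the VLA-4 ligand LDV present at three times its Kd; 0% = LDV ligand with antibody and no compound and 100% = antibody without LDV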); conditions: HUTS-21 LIBS mAb binding, at 6.7 µM, stronger effect = higher value, binding induced by LDV ligand
Integrin beta-1 (Homo sapiens) + Integrin alpha-4 (Homo sapiens), sequence (P05556 whole entry, looked up): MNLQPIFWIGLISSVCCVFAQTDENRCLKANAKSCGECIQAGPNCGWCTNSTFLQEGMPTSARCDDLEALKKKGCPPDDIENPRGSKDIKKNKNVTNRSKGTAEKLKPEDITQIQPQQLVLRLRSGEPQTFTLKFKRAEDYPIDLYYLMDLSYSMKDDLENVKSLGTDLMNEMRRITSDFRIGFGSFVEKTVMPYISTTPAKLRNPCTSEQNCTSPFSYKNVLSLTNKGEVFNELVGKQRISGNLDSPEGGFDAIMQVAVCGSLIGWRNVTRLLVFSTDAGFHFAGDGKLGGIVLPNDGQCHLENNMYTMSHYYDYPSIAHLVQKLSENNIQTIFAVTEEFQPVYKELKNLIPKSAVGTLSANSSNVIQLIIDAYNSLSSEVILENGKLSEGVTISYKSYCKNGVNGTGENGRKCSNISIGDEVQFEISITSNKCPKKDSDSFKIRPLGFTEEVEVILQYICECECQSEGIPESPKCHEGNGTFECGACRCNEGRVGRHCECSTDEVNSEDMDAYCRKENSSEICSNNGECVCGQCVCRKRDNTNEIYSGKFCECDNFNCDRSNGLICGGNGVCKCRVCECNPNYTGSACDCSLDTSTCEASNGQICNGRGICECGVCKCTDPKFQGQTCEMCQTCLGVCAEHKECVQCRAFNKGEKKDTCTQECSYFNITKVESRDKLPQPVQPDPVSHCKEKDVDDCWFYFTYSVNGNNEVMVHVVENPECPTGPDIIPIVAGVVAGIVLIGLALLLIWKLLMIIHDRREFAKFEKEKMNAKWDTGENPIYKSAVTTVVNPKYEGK
Integrin beta-1 (Homo sapiens) + Integrin alpha-4 (Homo sapiens), sequence (P13612 whole entry, looked up): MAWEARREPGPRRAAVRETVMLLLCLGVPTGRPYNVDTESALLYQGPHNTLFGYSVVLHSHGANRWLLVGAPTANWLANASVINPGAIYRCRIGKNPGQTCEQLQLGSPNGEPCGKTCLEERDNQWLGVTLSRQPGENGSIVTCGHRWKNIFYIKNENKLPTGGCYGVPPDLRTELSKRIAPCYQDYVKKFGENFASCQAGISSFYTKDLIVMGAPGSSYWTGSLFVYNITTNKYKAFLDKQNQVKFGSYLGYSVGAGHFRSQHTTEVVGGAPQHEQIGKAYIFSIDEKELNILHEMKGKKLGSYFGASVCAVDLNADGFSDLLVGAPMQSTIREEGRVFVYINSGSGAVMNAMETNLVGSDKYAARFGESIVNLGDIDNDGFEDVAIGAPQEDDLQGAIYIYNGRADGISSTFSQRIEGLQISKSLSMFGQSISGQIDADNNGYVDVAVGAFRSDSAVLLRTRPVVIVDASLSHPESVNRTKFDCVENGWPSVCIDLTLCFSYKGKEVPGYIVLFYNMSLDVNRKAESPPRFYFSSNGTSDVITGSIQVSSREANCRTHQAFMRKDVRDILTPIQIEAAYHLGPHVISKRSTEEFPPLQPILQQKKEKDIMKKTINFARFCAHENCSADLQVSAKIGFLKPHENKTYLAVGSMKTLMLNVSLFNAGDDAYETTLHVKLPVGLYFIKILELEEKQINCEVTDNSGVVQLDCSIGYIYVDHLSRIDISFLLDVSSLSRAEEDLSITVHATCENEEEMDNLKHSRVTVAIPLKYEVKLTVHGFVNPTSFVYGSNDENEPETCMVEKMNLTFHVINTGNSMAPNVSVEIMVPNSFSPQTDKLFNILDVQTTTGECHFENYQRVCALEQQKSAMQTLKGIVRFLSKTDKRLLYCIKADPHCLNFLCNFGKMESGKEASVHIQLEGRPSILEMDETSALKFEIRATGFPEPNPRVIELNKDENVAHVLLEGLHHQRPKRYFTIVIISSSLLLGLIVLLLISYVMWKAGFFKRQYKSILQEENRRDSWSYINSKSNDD

[3] = calorie-restriction mimetic ROS inhibitors, yeast – validation compound set, pilot screen (AID 2706;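 active = superoxide response below 65% of plate, a cut near 3 SD across the whole screen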;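 also: yeast exposed to compound for one week at 30 degrees C before staining; 100% = mean of all compound wells on the same plate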); conditions: S. cerevisiae aging, superoxide DHE fluorescence; at 10 µM, stronger effect = lower value
[4] = target: Beta-adrenergic receptor kinase 1 (Homo sapiens) (UniProt P25098); experiment: GRK2 binders displacing RNA aptamer, biochemical, validation, human GRK2, bead flow cytometry (AID 488806;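 active = aptamer binding inhibition above 30%, about 3 SD of noise from non-fluorescent compounds; inactive = inhibition at or below 30%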); conditions: bead-bound GRK2, FAM-aptamer displacement, at 10 µM, stronger effect = higher value
Beta-adrenergic receptor kinase 1 (Homo sapiens), sequence (P25098 whole entry, looked up): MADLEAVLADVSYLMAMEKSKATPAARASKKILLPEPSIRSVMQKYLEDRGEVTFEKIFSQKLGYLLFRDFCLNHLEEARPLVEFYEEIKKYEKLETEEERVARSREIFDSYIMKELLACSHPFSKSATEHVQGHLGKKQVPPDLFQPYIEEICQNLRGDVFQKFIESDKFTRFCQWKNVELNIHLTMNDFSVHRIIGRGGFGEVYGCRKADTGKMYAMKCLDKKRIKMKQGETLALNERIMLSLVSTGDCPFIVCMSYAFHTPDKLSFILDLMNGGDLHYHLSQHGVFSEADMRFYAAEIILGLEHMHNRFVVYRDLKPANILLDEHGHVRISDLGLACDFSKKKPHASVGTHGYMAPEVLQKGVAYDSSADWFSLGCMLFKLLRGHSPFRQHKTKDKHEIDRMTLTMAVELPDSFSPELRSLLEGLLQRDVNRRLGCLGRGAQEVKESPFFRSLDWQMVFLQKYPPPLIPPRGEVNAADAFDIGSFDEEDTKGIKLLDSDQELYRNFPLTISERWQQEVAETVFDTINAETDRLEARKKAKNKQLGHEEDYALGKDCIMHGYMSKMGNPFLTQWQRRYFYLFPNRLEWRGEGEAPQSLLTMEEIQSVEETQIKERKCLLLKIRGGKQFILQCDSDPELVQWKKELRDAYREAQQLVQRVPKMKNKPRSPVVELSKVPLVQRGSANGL

[5] = target: Beta-2 adrenergic receptor (Homo sapiens) (UniProt P07550); experiment: agonist-induced loss of surface beta2AR – cell-based, FAP fluorogen, flow cytometry, validation set, pilot screen (AID 504459;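 active = percent response above 42, roughly 3 SD of non-fluorescent test compounds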;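 also: agonist-driven loss of surface beta2AR via internalization measured by FAP dye flow cytometry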); conditions: Am2.2-beta2AR cells, at 10 µM, stronger effect = higher value
Beta-2 adrenergic receptor (Homo sapiens), sequence (P07550 whole entry, looked up): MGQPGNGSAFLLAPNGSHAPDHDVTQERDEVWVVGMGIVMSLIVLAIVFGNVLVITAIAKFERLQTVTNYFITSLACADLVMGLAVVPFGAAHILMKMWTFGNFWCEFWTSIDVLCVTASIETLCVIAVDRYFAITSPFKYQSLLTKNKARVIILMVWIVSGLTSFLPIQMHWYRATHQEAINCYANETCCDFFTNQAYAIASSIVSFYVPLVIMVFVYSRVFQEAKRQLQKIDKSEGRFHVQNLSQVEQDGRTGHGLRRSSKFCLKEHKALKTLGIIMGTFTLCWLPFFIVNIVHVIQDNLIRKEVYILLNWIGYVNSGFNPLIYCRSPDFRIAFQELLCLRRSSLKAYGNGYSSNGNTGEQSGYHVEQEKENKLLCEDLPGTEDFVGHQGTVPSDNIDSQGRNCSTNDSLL

[6] = target: AP-2 complex subunit beta (Homo sapiens) (UniProt P63010); experiment: beta-arrestin/AP2 interaction blockers – biochemical, validation set, GST-AP2 beads, flow cytometry, pilot screen (AID 504541;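 active = inhibition above 54%, about 3 SD of non-fluorescent compounds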;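 also: AP2 carries R879A mutation and is captured from E. coli lysate; bead-bound FITC arrestin peptide fluorescence measuring arrestin peptide binding to AP2; 0% = DMSO wells and 100% = excess unlabeled arrestin peptide control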); conditions: FITC arrestin peptide, at 10 µM, stronger effect = higher value, AP2 beta2 appendage fragment, R879A mutant
AP-2 complex subunit beta (Homo sapiens), sequence (P63010 whole entry, looked up, the tested form may be a part, one chain of several): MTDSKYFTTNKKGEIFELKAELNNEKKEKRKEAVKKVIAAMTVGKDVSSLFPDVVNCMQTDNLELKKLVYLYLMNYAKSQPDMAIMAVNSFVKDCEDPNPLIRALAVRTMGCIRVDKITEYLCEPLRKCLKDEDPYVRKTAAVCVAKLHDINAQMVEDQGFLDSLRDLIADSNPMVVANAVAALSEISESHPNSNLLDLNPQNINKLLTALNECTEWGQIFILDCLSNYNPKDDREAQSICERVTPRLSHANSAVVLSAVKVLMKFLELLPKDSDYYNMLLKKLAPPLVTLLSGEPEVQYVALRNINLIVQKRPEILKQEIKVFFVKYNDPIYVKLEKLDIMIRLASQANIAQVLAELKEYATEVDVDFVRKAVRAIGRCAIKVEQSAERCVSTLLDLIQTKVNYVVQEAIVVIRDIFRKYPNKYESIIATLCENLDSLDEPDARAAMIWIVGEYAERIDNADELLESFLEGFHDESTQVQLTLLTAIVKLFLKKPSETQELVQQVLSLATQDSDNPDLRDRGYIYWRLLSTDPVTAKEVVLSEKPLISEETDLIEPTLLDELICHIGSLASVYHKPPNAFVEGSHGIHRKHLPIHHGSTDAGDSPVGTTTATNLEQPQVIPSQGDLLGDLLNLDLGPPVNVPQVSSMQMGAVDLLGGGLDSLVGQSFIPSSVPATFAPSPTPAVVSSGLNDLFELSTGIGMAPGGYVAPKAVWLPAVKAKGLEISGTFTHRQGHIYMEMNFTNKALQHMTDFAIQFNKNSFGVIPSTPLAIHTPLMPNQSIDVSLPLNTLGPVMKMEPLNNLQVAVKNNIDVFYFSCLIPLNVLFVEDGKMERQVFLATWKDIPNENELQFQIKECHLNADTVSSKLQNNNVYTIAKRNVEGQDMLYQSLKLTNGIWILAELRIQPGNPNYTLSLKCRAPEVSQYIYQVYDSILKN

[7] = cytosolic pH regulators acting via V-ATPase – S. cerevisiae, pHLuorin, HTS validation (AID 504600; in the data active = response above about 15%;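 also: plate controls were DMSO for no effect and reference compound for full effect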); conditions: V-ATPase proton transport, at 10 µM, stronger effect = higher value
[8] = tested on: anti-desmoglein-3 scFv antibody binding to human DSG3; experiment: blockers of pathogenic pemphigus antibody–desmoglein-3 binding – biochemical, validation compound set, bead-based, flow cytometry, pilot screen (AID 588368;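 active = binding below the plate cutoff, the plate median minus 3 SD, with a reading above zero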;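 also: signal is the median channel fluorescence of bead-bound GFP antibody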); conditions: Protein G beads, DSG3-Fc, scFv-GFP binding, at 10 µM, stronger effect = lower value
[9] = Nile Red efflux blockade in pump-expressing yeast – validation compound set, multiplex, phenotypic, pilot screen (AID 588506;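 active = efflux inhibition above 0.42, the validation set average plus 4 SD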;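 also: Nile Red retained in cells so higher fluorescence means more efflux inhibition; 0 = negative control wells and 1 = enniatin B 25 µM full block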); conditions: S. cerevisiae pump-expressing triplex, Nile Red efflux flow cytometry; at 10 µM; stronger effect = higher value; the pumps come from Candida albicans
[10] = target: ATP-binding cassette sub-family B member 6 (Homo sapiens) (UniProt Q9NP58); experiment: blockers of ABCB6-driven porphyrin uptake – K562-ABCB6 cells, flow cytometry, validation set, pilot screen (AID 588550); conditions: K562-ABCB6 porphyrin accumulation, 1 h, at 10 µM, stronger effect = higher value;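 also: 0% = DMSO wells and 100% = benzethonium chloride 70 µM positive control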
ATP-binding cassette sub-family B member 6 (Homo sapiens), sequence (Q9NP58 whole entry, looked up): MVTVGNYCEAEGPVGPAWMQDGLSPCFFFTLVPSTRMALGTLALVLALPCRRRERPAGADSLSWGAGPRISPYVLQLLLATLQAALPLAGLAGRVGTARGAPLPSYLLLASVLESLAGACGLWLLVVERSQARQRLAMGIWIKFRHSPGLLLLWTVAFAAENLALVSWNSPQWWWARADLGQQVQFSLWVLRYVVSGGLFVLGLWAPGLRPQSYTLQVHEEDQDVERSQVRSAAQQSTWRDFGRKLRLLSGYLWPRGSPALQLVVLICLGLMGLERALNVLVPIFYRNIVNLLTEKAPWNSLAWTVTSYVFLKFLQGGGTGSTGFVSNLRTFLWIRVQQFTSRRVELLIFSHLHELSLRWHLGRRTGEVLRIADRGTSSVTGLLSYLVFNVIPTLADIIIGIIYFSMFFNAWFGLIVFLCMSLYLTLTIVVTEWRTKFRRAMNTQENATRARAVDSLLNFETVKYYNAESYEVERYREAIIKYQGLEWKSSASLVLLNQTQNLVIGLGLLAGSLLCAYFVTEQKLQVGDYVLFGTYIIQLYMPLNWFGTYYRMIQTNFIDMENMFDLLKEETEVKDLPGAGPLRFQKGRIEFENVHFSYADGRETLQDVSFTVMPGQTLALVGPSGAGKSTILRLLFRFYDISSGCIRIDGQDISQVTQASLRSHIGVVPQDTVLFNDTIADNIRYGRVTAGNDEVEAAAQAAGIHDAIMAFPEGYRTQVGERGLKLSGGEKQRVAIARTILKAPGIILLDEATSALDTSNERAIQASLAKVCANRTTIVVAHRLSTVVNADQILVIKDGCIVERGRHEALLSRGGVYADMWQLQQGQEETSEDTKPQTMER

[11] = AML differentiation inducers, ER-HoxA9 marrow cells – cell-based, GFP/MAC1 double positive, flow cytometry, validation set, primary screen (AID 588685;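 active = differentiation response of at least 50%, scaled between solvent and reference control, from cells with both markers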;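 also: compound exposure lasts four days before antibody staining and flow analysis; 0% = DMSO wells and 100% = 5 µM fulvestrant positive control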); conditions: stronger effect = higher value, normalized: vehicle 0, fulvestrant 100

COC(=O)c1cc(C(=O)NCCC(C)C)cc([N+](=O)[O-])c1
inactive: vesicle binding response [1] 229% | inhibition [2] 2.3% | superoxide response (% of plate) [3] 112% | aptamer binding inhibition [4] 4% | response [5] 7.63% | inhibition [6] -12% | response [7] 2.1% | binding (% of control) [8] 94.5% | efflux inhibition (fraction of control) [9] -0.13 | inhibition [10] 3% | differentiation response [11] -15.2%
57.8%: double positive events [1]

O=C(C1CCCCC1)N1CC(=O)N2CCc3ccccc3C2C1 (stereo unspecified)
61.4%: double positive events [1]
inactive: vesicle binding response [1] 225% | inhibition [2] -2.82% | superoxide response (% of plate) [3] 109% | aptamer binding inhibition [4] 1% | response [5] -15.4% | inhibition [6] -1.09% | response [7] -5.39% | binding (% of control) [8] 101% | efflux inhibition (fraction of control) [9] 0 | inhibition [10] 3% | differentiation response [11] 29.5%

O=C(Nc1cccc(-c2nc3ncccc3o2)c1)c1ccccc1
inactive: vesicle binding response [1] 159% | inhibition [2] 2.3% | superoxide response (% of plate) [3] 106% | aptamer binding inhibition [4] 1% | response [5] 17.2% | inhibition [6] -1.86% | response [7] 7.44% | binding (% of control) [8] 102% | efflux inhibition (fraction of control) [9] -0.06 | inhibition [10] 0% | differentiation response [11] -16.8%
56.1%: double positive events [1]

O=C(NCc1ccccc1Cl)NC(=O)c1ccccc1
62%: double positive events [1]
inactive: vesicle binding response [1] 221% | inhibition [2] 6.46% | superoxide response (% of plate) [3] 115% | aptamer binding inhibition [4] 4% | response [5] 0.79% | inhibition [6] 8.1% | response [7] -5.42% | binding (% of control) [8] 98.7% | efflux inhibition (fraction of control) [9] 0.19 | inhibition [10] 7% | differentiation response [11] 1.64%

COc1ccc(/C=C2\CCc3ccccc3C2=O)c(OC)c1OC
68.5%: double positive events [1]
inactive: vesicle binding response [1] 262% | inhibition [2] 2.3% | superoxide response (% of plate) [3] 94.8% | aptamer binding inhibition [4] 3% | response [5] -0.85% | inhibition [6] -2.94% | response [7] 5.35% | binding (% of control) [8] 102% | efflux inhibition (fraction of control) [9] 0.15 | inhibition [10] 5% | differentiation response [11] 31.2%

COc1cc(/C=C(\C#N)C(=O)N2CCc3ccccc32)ccc1O
64.1%: double positive events [1]
inactive: vesicle binding response [1] 273% | inhibition [2] -88.6% | superoxide response (% of plate) [3] 98.9% | aptamer binding inhibition [4] -1% | response [5] 0.72% | inhibition [6] -7.55% | response [7] 1.46% | binding (% of control) [8] 105% | efflux inhibition (fraction of control) [9] 0.19 | inhibition [10] -41% | differentiation response [11] 2.46%

Cc1ccc(P(=O)(CSC(=N)N)c2ccc(C)cc2)cc1
inactive: vesicle binding response [1] 155% | inhibition [2] 4.27% | superoxide response (% of plate) [3] 95% | aptamer binding inhibition [4] 8% | response [5] 1.61% | inhibition [6] 2.42% | response [7] -0.71% | binding (% of control) [8] 104% | efflux inhibition (fraction of control) [9] 0.3 | inhibition [10] 35% | differentiation response [11] 4.2%
60.2%: double positive events [1]

C=CCn1c(SCC(=O)NC2CCCCC2)nc2ccccc2c1=O
inactive: vesicle binding response [1] 172% | inhibition [2] 4.27% | superoxide response (% of plate) [3] 114% | aptamer binding inhibition [4] 3% | response [5] -5.54% | inhibition [6] 1.93% | response [7] 11.4% | binding (% of control) [8] 99.2% | efflux inhibition (fraction of control) [9] 0 | inhibition [10] -4% | differentiation response [11] -17.7%
57.6%: double positive events [1]

Nc1ccc2[nH]ncc2c1
inactive: vesicle binding response [1] 174% | inhibition [2] -8.62% | superoxide response (% of plate) [3] 110% | aptamer binding inhibition [4] 12% | response [5] 20.4% | inhibition [6] 11.5% | response [7] 1.54% | binding (% of control) [8] 104% | inhibition [10] -7%
active: efflux inhibition (fraction of control) [9] 0.73 | differentiation response [11] 87.2%
62.1%: double positive events [1]

Nc1ccc(N=Nc2ccccc2)c(N)n1
inactive: vesicle binding response [1] 133% | inhibition [2] 28.7% | superoxide response (% of plate) [3] 114% | aptamer binding inhibition [4] 3% | response [5] -11.9% | inhibition [6] 4.28% | response [7] 6.54% | binding (% of control) [8] 103% | efflux inhibition (fraction of control) [9] -0.26 | inhibition [10] 4% | differentiation response [11] -5.97%
61.7%: double positive events [1]

CCSc1nc(O)c(C2OC(=O)c3c2ccc(OC)c3OC)c(=O)n1CC (stereo unspecified)
active: inhibition [10] 109%
inactive: vesicle binding response [1] 289% | inhibition [2] -1.79% | superoxide response (% of plate) [3] 86.4% | aptamer binding inhibition [4] 2% | response [5] 15.5% | inhibition [6] -2.62% | response [7] -1.36% | binding (% of control) [8] 101% | efflux inhibition (fraction of control) [9] 0.12 | differentiation response [11] 20%
69.4%: double positive events [1]

O=c1oc2c(CN3CCN(CCO)CC3)c(O)ccc2cc1-c1ccccn1
62.7%: double positive events [1]
inactive: vesicle binding response [1] 150% | inhibition [2] -14.9% | superoxide response (% of plate) [3] 88.3% | aptamer binding inhibition [4] -1% | inhibition [6] -9.17% | response [7] 5.97% | binding (% of control) [8] 109% | efflux inhibition (fraction of control) [9] -0.06 | inhibition [10] 15% | differentiation response [11] 10.6%
active: response [5] 59.8%

CC[n+]1ccc2cc(OC)c(OC)cc2c1Cc1ccc(OC)c(OC)c1
inactive: vesicle binding response [1] 174% | inhibition [2] -10.5% | superoxide response (% of plate) [3] 98.6% | aptamer binding inhibition [4] 2% | response [5] -11.2% | inhibition [6] -12.4% | response [7] -0.56% | binding (% of control) [8] 106% | efflux inhibition (fraction of control) [9] -0.09 | inhibition [10] 6% | differentiation response [11] -1.05%
64%: double positive events [1]
